Hits are enriched below; roughly 2.4% of the tested compounds scored in any of these assays.
M1 ag = activates human CHRM1 receptor | P11229 | activation, % at 3 µM | CHO-K1 hM1, Fluo-8 calcium fluorescence, agonist mode; 0% DMSO, 100% acetylcholine EC100 | 0.33% of 360,000 active;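 active = activation above the run's mean compound activation plus 3 SD, cut at about 16% in these data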;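 note: peak over basal fluorescence ratio within a 140 s kinetic read after compound addition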
Target sequence (P11229 whole entry, looked up): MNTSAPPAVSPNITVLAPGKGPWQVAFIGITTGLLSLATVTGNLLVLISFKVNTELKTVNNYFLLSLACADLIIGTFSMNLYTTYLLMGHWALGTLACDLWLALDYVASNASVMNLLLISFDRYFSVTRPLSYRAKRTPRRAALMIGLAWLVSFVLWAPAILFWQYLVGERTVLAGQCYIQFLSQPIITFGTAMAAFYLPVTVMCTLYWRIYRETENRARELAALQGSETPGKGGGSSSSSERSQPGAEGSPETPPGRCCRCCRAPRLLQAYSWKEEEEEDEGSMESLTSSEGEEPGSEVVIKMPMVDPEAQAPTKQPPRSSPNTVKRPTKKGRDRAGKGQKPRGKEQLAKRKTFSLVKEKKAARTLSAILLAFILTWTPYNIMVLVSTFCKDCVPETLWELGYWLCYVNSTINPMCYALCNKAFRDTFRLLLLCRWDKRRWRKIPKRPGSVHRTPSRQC
M1 antag = blocks human M1 muscarinic receptor; P11229; CHO-K1 hM1, Fluo-8 calcium fluorescence, ACh EC80 antagonist; inhibition, % at 3 µM; 1.3% of 360,000 active; AID 588852;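 active = percent inhibition above its own plate's cutoff, namely the mean of that plate's compound wells plus 3 SD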;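 note: peak over basal fluorescence ratio during 140 s after agonist addition; 0% = ACh EC80 plus DMSO and 100% = DMSO alone without agonist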
CHO-K1 Ca antag = nonselective inhibitor or artifact in parental CHO-K1 cells; ATP-induced calcium, Fluo-8 fluorescence; inhibition, % at 3 µM; 0.6% of 360,000 active;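 active = inhibition above a per-plate cutoff, the plate's mean sample inhibition plus 3 SD, cut at about 24% in these data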;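 note: 0% = DMSO plus EC80 ATP and 100% = DMSO alone without ATP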
CHO-K1 Ca ag = counter-screen for M1 agonists: effect in parental CHO-K1 cells. Fluo-8 calcium fluorescence; scaled to maximal ATP response, vehicle zero. activation, % at 3 µM. 0.48% of 360,000 active. AID 602248; in the data active = activation above about 15%;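 note: untransfected CHO-K1 host cells lacking M1 receptor as counterscreen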
CHO-K1 Ca PAM = counter-screen for M1 PAMs: effect in parental CHO-K1 cells. AID 602247. 0.02% of 360,000 active. ATP EC20, Fluo-8 calcium fluorescence; 0% at ATP EC20, 100% at ATP max. activation, % at 3 µM;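 active = activation above the run cutoff, the mean activation of all test compounds plus 3 SD, cut at about 40% in these data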;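 note: peak over basal fluorescence ratio in a 140 s read after ATP addition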
M1 PAM = positive allosteric modulators of human M1 muscarinic receptor | P11229 | CHO-K1 hM1, Fluo-8 calcium fluorescence, ACh EC20; 0% = ACh EC20, 100% = maximal ACh | activation, % at 3 µM | 0.088% of 360,000 active; in the data active = activation above about 19%, passing the limit was not always enough
The depositor's hits bear a star.

SMILES | M1 ag | M1 antag | CHO-K1 Ca antag | CHO-K1 Ca ag | CHO-K1 Ca PAM | M1 PAM
CCCc1nc(NCc2ccncc2)c2nnn(Cc3ccccc3F)c2n1 | -2 | -16 | -5 | 1 | 19 | -5
Cc1ccc(CN(c2ccc(C(=O)NCC3CCCO3)cc2)S(C)(=O)=O)cc1 (stereo unspecified) | 1 | -5 | -7 | 3 | 20 | 11
Cc1ccccc1-c1nc2cc(N)ccc2o1 | -7 | -8 | -8 | 1 | 17 | 7
CN(CC(=O)Nc1ccccc1Cl)C(=O)c1cccc(S(=O)(=O)N2CCN(c3ccccc3)CC2)c1 | -1 | 20 | 28* | 5 | -18 | -7
CN1CCN(C2=Cc3ccccc3Sc3cc(F)c(Cl)cc32)CC1 | -3 | 69* | -9 | 0 | 6 | -21
Cc1cc(OCC(=O)Nc2ccncc2)c(C)cc1Br | 4 | 37* | 32* | 14 | -15 | -19
CC(=O)Nc1ccccc1NC(=O)CC(C)(C)C | -1 | -26 | 0 | 0 | 15 | 14
O=C(c1cc(-c2ccco2)on1)N1CCc2ccccc2C1 | 3 | -22 | -45 | 0 | 17 | 28*
O=C(CSc1ccsc1[N+](=O)[O-])NC1CCCC1 | -8 | 1 | 26* | -1 | -14 | 10
Cc1cccc(C)c1OCC(=O)Nc1cccc(S(=O)(=O)N2CCCC2)c1 | -6 | -1 | -1 | 2 | 8 | -2
Cc1c(NC(=O)Cn2[nH]c(=O)c3ccccc3c2=O)c(=O)n(-c2ccccc2)n1C | -6 | -11 | -12 | 1 | 18 | 4
CCOC(=O)C1=C(C)NC(C)=C(C(=O)OCC)C1c1ccncc1 | -3 | -20 | -10 | 0 | 3 | 7
Cc1cc(=O)[nH]c(SCC(=O)N2CCCCCC2)n1 | -2 | -2 | -6 | 1 | 20 | 8
Cc1cc(N2C(=O)C3C4C=CC(C4)C3C2=O)ccc1NC(=O)c1cccs1 (stereo unspecified) | -7 | -7 | 47* | -1 | -13 | 3
COc1ccc(C(=O)NNC(=S)NC(=O)c2ccco2)cc1 | 7 | -6 | -4 | 7 | 8 | 2
Cc1c(Br)c([N+](=O)[O-])nn1CCCC(=O)Nc1c(C)n(C)n(-c2ccccc2)c1=O | -8 | 82* | 6 | 0 | -17 | -24
O=C(CCN1CCN2CCCC2C1)N1c2ccccc2Sc2ccc(Cl)cc21 (stereo unspecified) | -9 | 83* | -8 | 1 | 4 | -29
O=C(Nc1ccccc1N1CCN(C(=O)c2ccc(Cl)cc2)CC1)c1ccc(Br)cc1 | -2 | 10 | 27* | 0 | -8 | -5
Nc1ccc(S(=O)(=O)N2CCc3ccccc32)cc1 | 0 | -6 | -13 | 2 | 21 | 3
N/C(=N\OC(=O)CC1CCCCC1)c1ccncc1 | -6 | 9 | 3 | 17* | 15 | -4
Cn1cc(S(=O)(=O)NC2CCCCCC2)c(=O)n(C)c1=O | 0 | 6 | 0 | 0 | -9 | 1
Cc1ccccc1-n1c(C)n[nH]c1=S | -7 | -12 | 9 | 0 | 7 | 2
Cc1ccc(OCCCCN2CCC(C)CC2)cc1 | -10 | 4 | -12 | 0 | 11 | -7
COc1cc(C(=O)NCC(=O)N/N=C(/C)c2ccc3c(c2)CCCC3)cc(OC)c1OC | -7 | 7 | 27* | 0 | -12 | 3
COc1ccc(NC(=O)C2Cc3c(-c4cccc(C(C)=O)c4)ccnc3O2)cc1OC (stereo unspecified) | 6 | 6 | 24* | 2 | -17 | -5
Cc1nn(C)c(C(=O)N/N=C/c2ccncc2)c1Cl | -3 | -14 | 0 | 0 | 8 | 8
CN(CC(=O)Nc1ccccc1F)CC(=O)Nc1ccc(F)c(F)c1F | -6 | -3 | 1 | 2 | 6 | 2
CC(=O)c1c(C)[nH]c(C(=O)OCCCCN2C(=O)c3ccccc3C2=O)c1C | 5 | 40* | 33* | 9 | 0 | -13

Assay outcomes: PubChem, The Scripps Research Institute Molecular Screening Center
